What all share (assay): NCI-60 one-dose screen, 48 h (100 = growth as untreated, 0 = no growth, -100 = all killed)
In one assay the test system is HCT-15 colon. To be noted: 10 µM unless noted.
Another assay relates to HT29 colon. To be noted: 10 µM unless noted.
Another assay deals with SNB-75 CNS. To be noted: 10 µM unless noted.
A further assay relates to SNB-19 CNS. To be noted: 10 µM unless noted.
The next assay has as its system U251 CNS. To be noted: 10 µM unless noted.
The test system of the next assay is PC-3 prostate. To be noted: 10 µM unless noted.
In another assay the test system is SK-MEL-5 melanoma. To be noted: 10 µM unless noted.
A further assay relates to UACC-62 melanoma. To be noted: 10 µM unless noted.
For a further assay, the system named is LOX IMVI melanoma. To be noted: 10 µM.
Another assay concerns SK-MEL-28 melanoma. To be noted: 10 µM unless noted.
A further assay concerns EKVX NSCLC. To be noted: 10 µM unless noted.
Another assay concerns SN12C renal. To be noted: 10 µM unless noted.
A further assay relates to UO-31 renal. To be noted: 10 µM unless noted.
Another assay relates to TK-10 renal. To be noted: 10 µM unless noted.
The test system of the next assay is ACHN renal. To be noted: 10 µM unless noted.
The test system of another assay is CAKI-1 renal. To be noted: 10 µM unless noted.
A further assay has as its system A498 renal. To be noted: 10 µM unless noted.
The test system of the next assay is CCRF-CEM leukemia. To be noted: 10 µM unless noted.
For a further assay, the system named is MOLT-4 leukemia. To be noted: 10 µM unless noted.
The test system of another assay is SK-MEL-2 melanoma. To be noted: 10 µM unless noted.

The results in this text go back to PubChem BioAssay (NCI).

About 83,000 compounds went through this panel and 20% of them were active in at least one assay; those are over-represented in the sample as a whole.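 How to read the values: 0–100, growth inhibition (40 = 60% inhibited); 0, no net growth; -100 to 0, cell death (-40 = 40% of starting cells died; -100 = all dead).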 A number with no mark means an inactive call. The source made the active and inactive calls. Rule for the calls: active = growth percent below 10; inactive = the rest.

As to `O=C(CCl)Oc1ccc([N+](=O)[O-])cc1`, the growth in the assay on HCT-15 colon was 110%; with HT29 colon, 119%; in the assay on SNB-75 CNS it was 91.2%; in the assay on SNB-19 CNS, 115%; in the assay on U251 CNS it was 106%; with PC-3 prostate, 89.9%. In addition, the growth in the assay with SK-MEL-5 melanoma was 103%; in the assay on UACC-62 melanoma it was 114%; with LOX IMVI melanoma, 98.1%; with SK-MEL-28 melanoma, 114%; with EKVX NSCLC it was 112%; in the assay with SN12C renal, 116%. Moreover, the growth in the assay on UO-31 renal is 60.8%; in the assay on TK-10 renal it was 109%; with ACHN renal it was 109%; with CAKI-1 renal, 124%; in the assay with A498 renal, 133%; in the assay with CCRF-CEM leukemia, 95.9%. Further, the growth with MOLT-4 leukemia was 105%.

For the compound `CCCC(=O)CC(=O)c1ccccc1`, the growth in the assay with HCT-15 colon was 103%; in the assay on HT29 colon it was 91.1%; in the assay on SNB-75 CNS, 105%; in the assay on SNB-19 CNS it was 103%; in the assay with U251 CNS, 86%; with PC-3 prostate, 94.7%. Further, the growth in the assay with SK-MEL-5 melanoma was 99.5%; with UACC-62 melanoma, 103%; in the assay with LOX IMVI melanoma, 97.5%; with SK-MEL-28 melanoma it was 107%; in the assay with SK-MEL-2 melanoma, 78.5%; in the assay with SN12C renal, 96.3%. Besides, the growth with UO-31 renal is 90.8%; with TK-10 renal, 94.8%; in the assay on CAKI-1 renal it was 107%; with A498 renal, 70.4%; with CCRF-CEM leukemia, 97.5%; in the assay with MOLT-4 leukemia, 107%.

For the compound `NC(=S)c1c(N)n(C2OC(CO)C(O)C2O)c2ncnc(N)c12` (configuration not stated), the growth is 3.4% (active) in the assay on HCT-15 colon; 5.09% (active) in the assay on HT29 colon; -8.18% (active) with SNB-75 CNS; 14.9% in the assay on SNB-19 CNS; 17.3% in the assay on U251 CNS; -10.1% (active) in the assay on PC-3 prostate. Moreover, the growth in the assay on SK-MEL-5 melanoma is -77.5% (active); in the assay with UACC-62 melanoma it was -73.7% (active); in the assay with LOX IMVI melanoma it was -3.22% (active); with SK-MEL-28 melanoma, -46.8% (active); in the assay on EKVX NSCLC it was -27.4% (active); with SN12C renal, 15%. Moreover, the growth is -40% (active) in the assay on UO-31 renal; -4.54% (active) in the assay on TK-10 renal; 11.3% in the assay on ACHN renal; -55.6% (active) in the assay on A498 renal; -48.9% (active) with CCRF-CEM leukemia.

Regarding `Cc1cc(NC(=O)c2ccccc2)c(Cl)cc1N`, the growth is 100% in the assay with HCT-15 colon; 102% with HT29 colon; 100% in the assay on SNB-75 CNS; 93.9% with SNB-19 CNS; 102% with U251 CNS; 108% in the assay with PC-3 prostate. For the same compound, the growth with SK-MEL-5 melanoma was 97.5%; in the assay on UACC-62 melanoma, 89.8%; with LOX IMVI melanoma, 97.6%; in the assay on SK-MEL-28 melanoma it was 124%; with EKVX NSCLC it was 107%; with SN12C renal, 100%. For the same compound, the growth in the assay with UO-31 renal is 86.6%; in the assay with TK-10 renal, 141%; in the assay with ACHN renal it was 98.8%; in the assay with CCRF-CEM leukemia it was 47.9%.

On to `O=C(O)c1ccc([N+](=O)[O-])cc1S(=O)(=O)O`, for which the growth in the assay on HCT-15 colon was 106%; with HT29 colon it was 99%; with SNB-75 CNS, 118%; in the assay on SNB-19 CNS, 105%; in the assay on U251 CNS, 94.9%; with PC-3 prostate, 100%. The growth was 99.7% in the assay on SK-MEL-5 melanoma; 101% in the assay with UACC-62 melanoma; 98.1% in the assay on LOX IMVI melanoma; 103% in the assay on SK-MEL-28 melanoma; 95.9% in the assay with SK-MEL-2 melanoma; 102% in the assay on UO-31 renal. Moreover, the growth with TK-10 renal was 99.3%; in the assay with CAKI-1 renal it was 110%; in the assay with A498 renal it was 108%; in the assay with CCRF-CEM leukemia, 81.2%; with MOLT-4 leukemia, 105%.

As to `CCCCNC(=O)c1ccc(OCC)cc1`, the growth in the assay on HCT-15 colon was 105%; in the assay with HT29 colon, 107%; with SNB-75 CNS it was 102%; in the assay with SNB-19 CNS, 105%; with U251 CNS, 99.1%; in the assay with PC-3 prostate it was 90.9%. For the same compound, the growth in the assay with SK-MEL-5 melanoma was 103%; with UACC-62 melanoma, 98.2%; in the assay on LOX IMVI melanoma it was 95.2%; in the assay on SK-MEL-28 melanoma it was 101%; in the assay with EKVX NSCLC, 103%; in the assay on SN12C renal it was 103%. In addition, the growth with UO-31 renal was 101%; in the assay with TK-10 renal, 105%; in the assay on ACHN renal, 109%; in the assay on CAKI-1 renal, 100%; with A498 renal, 94.2%; in the assay on CCRF-CEM leukemia it was 94.9%. In the assay on MOLT-4 leukemia, the growth was 105%.

Consider `COC(=O)Cc1cc(COC(C)=O)ccc1C`, for which the growth in the assay on HCT-15 colon is 106%; in the assay with HT29 colon it was 96.6%; with SNB-75 CNS it was 97.8%; with SNB-19 CNS, 113%; in the assay on U251 CNS, 109%; with PC-3 prostate, 92.6%. Besides, the growth is 110% with SK-MEL-5 melanoma; 104% in the assay on UACC-62 melanoma; 108% in the assay with LOX IMVI melanoma; 113% with SK-MEL-28 melanoma; 119% in the assay with EKVX NSCLC; 114% in the assay with SN12C renal. Moreover, the growth is 81.3% with UO-31 renal; 88.5% with TK-10 renal; 103% in the assay on ACHN renal; 116% in the assay with CAKI-1 renal; 95.4% with A498 renal; 96.1% in the assay with CCRF-CEM leukemia. In addition, the growth in the assay on MOLT-4 leukemia is 98.4%.

For the compound `O=C(O)c1cccc(-n2ncc(Cl)c(Cl)c2=O)c1`, the growth is 98.5% in the assay on HCT-15 colon; 113% in the assay on HT29 colon; 81.1% in the assay on SNB-75 CNS; 102% with SNB-19 CNS; 101% in the assay with U251 CNS; 88.7% in the assay on PC-3 prostate. Moreover, the growth was 98% with SK-MEL-5 melanoma; 97.2% with UACC-62 melanoma; 92.2% in the assay on LOX IMVI melanoma; 102% in the assay with SK-MEL-28 melanoma; 100% with SN12C renal; 107% in the assay on UO-31 renal. Also, the growth in the assay on TK-10 renal was 154%; in the assay with ACHN renal it was 106%; with CAKI-1 renal, 98.6%; in the assay on CCRF-CEM leukemia it was 98.3%; in the assay on MOLT-4 leukemia it was 96.5%.
